According to PubChem BioAssay (NCI):
This is part of a sample that, as a whole, favours compounds with a hit. Of some 79,000 tested, about 15% had one in any assay. The source made the active and inactive calls. No stated cut-off is given here; in the data, active means growth inhibition above about 70%; inactive means the rest.

Assays:
[1] = NCI Yeast Anticancer Drug Screen. Data for the rad52 strain (AID 147);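 further: 0% = growth of vehicle-treated control cultures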; settings: S. cerevisiae rad52 mutant growth inhibition, hits give high values
Summary of the method: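 Compounds are applied to a genetically defined yeast strain lacking normal DNA damage repair, and inhibition of growth is expressed relative to cultures given vehicle only.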

[2] = NCI Yeast Anticancer Drug Screen. Data for the wt1 strain (AID 149);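 further: 0% = growth of vehicle-treated wt1 cultures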; settings: S. cerevisiae wt1 strain (SPY 50644) growth inhibition, hits give high values
Summary of the method: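 Vehicle-normalised growth inhibition; strain wt1; compound exposure.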

[3] = NCI Yeast Anticancer Drug Screen. Data for the rad50EPP+ strain (AID 151);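 further: 0% = growth of vehicle-treated control cultures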; settings: S. cerevisiae rad50 mutant strain, hits give high values
Summary of the method: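 Compounds were applied to the rad50EPP+ yeast strain, which bears a defined DNA repair alteration, and growth inhibition was determined relative to vehicle-treated cultures.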

[4] = NCI Yeast Anticancer Drug Screen. Data for the mgt1 strain (AID 153); settings: S. cerevisiae mgt1 mutant growth inhibition, hits give high values
Summary of the method: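 Strain: mgt1 yeast, one of a set carrying defined DNA damage repair or cell cycle control alterations. Compound-treated growth compared with vehicle.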

[5] = NCI Yeast Anticancer Drug Screen. Data for the rad50 strain (AID 155);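 further: 0% = growth of vehicle-only cultures of the same strain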; settings: S. cerevisiae rad50 strain growth inhibition, hits give high values
Summary of the method: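 A DNA repair-deficient yeast mutant serves as the test organism; compound-induced growth inhibition is calculated against vehicle-treated cells.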

[6] = NCI Yeast Anticancer Drug Screen. Data for the mec2-1 strain (AID 157); settings: S. cerevisiae mec2-1 strain, hits give high values
Summary of the method: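 Strain: mec2-1 (DNA repair/cell cycle alteration). Compound exposure, then growth measured; inhibition expressed relative to vehicle.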

[7] = NCI Yeast Anticancer Drug Screen. Data for the rad14 strain (AID 159);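 further: 0% = growth of vehicle-treated control cultures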; settings: S. cerevisiae rad14 strain growth inhibition, hits give high values
Summary of the method: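 Vehicle-treated cultures served as the baseline for growth inhibition of a DNA repair-mutant yeast strain exposed to each compound.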

[8] = NCI Yeast Anticancer Drug Screen. Data for the sgs1 mgt1 strain (AID 161);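 further: 0% = growth of cultures given vehicle only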; settings: S. cerevisiae sgs1 mgt1 strain, hits give high values
Summary of the method: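 Mutant yeast exposed to compound; growth scored against vehicle-only wells.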

[9] = NCI Yeast Anticancer Drug Screen. Data for the CLN2oe strain (AID 163);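 further: 0% = growth of vehicle-only control cultures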; settings: S. cerevisiae CLN2oe strain, hits give high values
Summary of the method: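 Growth of a genetically modified yeast strain is measured after compound exposure and compared with cultures given vehicle alone.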

[10] = NCI Yeast Anticancer Drug Screen. Data for the cln2 rad14 strain (AID 165);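 further: 0% = growth equal to vehicle treated cultures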; settings: S. cerevisiae cln2 rad14 strain, hits give high values
Summary of the method: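 Compounds are applied to the cln2 rad14 yeast strain, and growth is then compared with that of vehicle-treated cultures to give inhibition.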

[11] = NCI Yeast Anticancer Drug Screen. Data for the bub3 strain (AID 167); settings: S. cerevisiae bub3 mutant strain, hits give high values
Summary of the method: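 Inhibition values come from growth of compound-treated mutant yeast normalised to vehicle-treated controls.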

[12] = NCI Yeast Anticancer Drug Screen. Data for the wt2 strain (AID 169);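 further: 0% = growth of vehicle-treated yeast cultures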; settings: S. cerevisiae wt2 strain growth inhibition, hits give high values
Summary of the method: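 This strain belongs to a panel of yeast strains with defined genetic alterations in DNA damage repair or cell cycle control. Compounds are applied, and growth inhibition is measured against vehicle-treated cultures.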

[13] = NCI Yeast Anticancer Drug Screen. Data for the mlh1 strain (AID 171);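 further: 0% = growth of vehicle-treated control cultures of the same strain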; settings: S. cerevisiae mlh1 strain growth inhibition, hits give high values
Summary of the method: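 Growth of the mutant yeast strain after compound exposure, expressed as inhibition relative to vehicle-only controls.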

[14] = NCI Yeast Anticancer Drug Screen. Data for the sgs1 strain (AID 173);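 further: 0% = growth of vehicle-only control cultures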; settings: S. cerevisiae sgs1 mutant, hits give high values
Summary of the method: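 Growth of a yeast strain bearing a defined genetic alteration is measured after compound treatment. Inhibition is expressed relative to vehicle-only controls.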

[15] = NCI Yeast Anticancer Drug Screen. Data for the mlh1 rad18 strain (AID 175); settings: S. cerevisiae mlh1 rad18 strain growth inhibition, hits give high values
Summary of the method: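 Read-out is yeast growth inhibition, calculated against vehicle-only controls. The compound was applied to a strain engineered with DNA damage repair alterations.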

[16] = NCI Yeast Anticancer Drug Screen. Data for the rad18 strain (AID 177); settings: S. cerevisiae rad18 mutant growth inhibition, hits give high values
Summary of the method: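 Growth of the mutant yeast strain after compound exposure, normalised to vehicle-only cultures.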

[17] = at 5.0 µM (retest, dose inferred, filed as 0.5)
[18] = at 50.0 µM (retest, dose inferred, filed as 5.0)

Measured: growth inhibition

Cn1c(-c2ccc(/C=N\N3CCN(/N=C/c4ccc(-c5c[n+]6ccccc6n5C)cc4)CC3)cc2)c[n+]2ccccc12
active: [1]; at 100.0 µM 82% | [2]; at 100.0 µM 92% | [4]; at 100.0 µM 91% | [5]; [18] 94% | [5]; at 100.0 µM 91% | [6]; at 33.0 µM 78% | [6]; [18] 96% | [6]; at 100.0 µM 93% | [7]; at 100.0 µM 84% | [8]; [18] 95% | [8]; at 50.0 µM 72.4% | [9]; at 100.0 µM 86% | [11]; [18] 95% | [11]; at 50.0 µM 80.5% | [11]; at 100.0 µM 91% | [12]; at 33.0 µM 74% | [12]; at 100.0 µM 92% | [13]; at 100.0 µM 90% | [14]; at 100.0 µM 90% | [15]; [18] 94% | [15]; at 50.0 µM 84.3% | [16]; at 100.0 µM 87%
inactive: [1]; at 1.2 µM -56% | [1]; at 3.7 µM -61% | [1]; at 11.0 µM -48% | [1]; at 33.0 µM 23% | [2]; at 1.2 µM -9% | [2]; at 3.7 µM -13% | [2]; at 11.0 µM -4% | [2]; at 33.0 µM 28% | [3]; at 1.2 µM -36% | [3]; at 3.7 µM -26% | [3]; at 11.0 µM -27% | [3]; at 33.0 µM -9% | [3]; at 100.0 µM 6% | [4]; at 1.2 µM -30% | [4]; at 3.7 µM -10% | [4]; at 11.0 µM -27% | [4]; at 33.0 µM 38% | [5]; at 1.2 µM -15% | [5]; at 3.7 µM -16% | [5]; [17] -2% | [5]; at 11.0 µM -4% | [5]; at 33.0 µM 51% | [5]; at 50.0 µM 49% | [6]; at 1.2 µM -8% | [6]; at 3.7 µM -17% | [6]; [17] 15% | [6]; at 11.0 µM 11% | [6]; at 50.0 µM 25.4% | [7]; at 1.2 µM -31% | [7]; at 3.7 µM -36% | [7]; at 11.0 µM -16% | [7]; at 33.0 µM 17% | [8]; [17] 19% | [9]; at 1.2 µM -22% | [9]; at 3.7 µM -41% | [9]; at 11.0 µM -27% | [9]; at 33.0 µM 52% | [10]; [17] -5% | [10]; [18] 69% | [10]; at 50.0 µM 22.4% | [11]; at 1.2 µM -13% | [11]; at 3.7 µM 0% | [11]; [17] 19% | [11]; at 11.0 µM -2% | [11]; at 33.0 µM 54% | [12]; at 1.2 µM -50% | [12]; at 3.7 µM -36% | [12]; at 11.0 µM -37% | [13]; at 1.2 µM -17% | [13]; at 3.7 µM -13% | [13]; at 11.0 µM 3% | [13]; at 33.0 µM 57% | [14]; at 1.2 µM -20% | [14]; at 3.7 µM -33% | [14]; at 11.0 µM -17% | [14]; at 33.0 µM 65% | [15]; [17] 46% | [16]; at 1.2 µM -23% | [16]; at 3.7 µM -19% | [16]; at 11.0 µM -31% | [16]; at 33.0 µM 47%
